Test results from paper PMC5540273 (PLoS ONE, 2017).

Assays:
Settings in all cases: concentration: 1 μM, replicates: in singlicate; n = 1
[1] = system: MAP3K4
[2] = system: MAP4K2
[3] = system: MAP4K3
[4] = system: MAP4K4
[5] = system: MAP4K5
[6] = system: MAPKAPK2
[7] = system: MAPKAPK5
[8] = system: MARK1
[9] = system: MARK2
[10] = system: MARK3
[11] = system: MARK4
[12] = system: MAST1
[13] = system: T1, MEK1
T1 construct: gene MAP2K1

[14] = system: T2, MEK2
T2 construct: gene MAP2K2

[15] = system: T3, MEK3
T3 construct: gene MAP2K3

[16] = system: T4, MEK4
T4 construct: gene MAP2K4

[17] = system: T5, MEK5
T5 construct: gene MAP2K5

[18] = system: T6, MEK6
T6 construct: gene MAP2K6

[19] = system: MELK
[20] = system: MERTK
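Further: KINOMEscan kinase panel screen.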

| Compound | %Inh [1] | %Inh [2] | %Inh [3] | %Inh [4] | %Inh [5] | %Inh [6] | %Inh [7] | %Inh [8] | %Inh [9] | %Inh [10] | %Inh [11] | %Inh [12] | %Inh [13] | %Inh [14] | %Inh [15] | %Inh [16] | %Inh [17] | %Inh [18] | %Inh [19] | %Inh [20] |
| --- | --- | --- | --- | --- | --- | --- | --- | --- | --- | --- | --- | --- | --- | --- | --- | --- | --- | --- | --- | --- |
| COc1cccc(C2=C(Nc3cccc(C(=O)O)c3)C(=O)NC2=O)c1 [SB-390770] | 20% | 0% | 11% | 12% | 15% | 6% | 0% | 15% | 0% | 0% | 23% | 35% | 0% | 10% | 0% | 16% | 4% | 0% | 21% | 3% |
| O=c1cc(N2CCOCC2)nc2n(Cc3ccc(F)c(Cl)c3)ccn12 [GSK2297099] | 25% | 0% | 0% | 0% | 0% | 2% | 0% | 0% | 0% | 0% | 0% | 0% | 0% | 0% | 0% | 5% | 1% | 14% | 0% | 0% |
| O=C(NCc1cccs1)c1cc(C(=O)c2c(Cl)cccc2Cl)c[nH]1 [GW823670] | 0% | 0% | 0% | 0% | 3% | 0% | 0% | 0% | 0% | 50% | 0% | 0% | 4% | 25% | 1% | 0% | 7% | 5% | 26% | 0% |
| COC(=O)c1c(-c2ccccc2)c2cc(C)ccc2c(=O)n1Cc1ccccc1 | 2% | 0% | 0% | 0% | 0% | 24% | 0% | 0% | 17% | 0% | 0% | 0% | 0% | 0% | 0% | 0% | 0% | 10% | 0% | 0% |
| Cc1nnc(-c2ccc3ncn(-c4ccc(S(C)=O)cc4)c3c2)o1 (centres unmarked) | 16% | 100% | 0% | 0% | 0% | 11% | 0% | 0% | 0% | 2% | 0% | 0% | 2% | 22% | 15% | 8% | 0% | 13% | 13% | 1% |
| CN(C)c1cc(-c2ccc3c(N)n[nH]c3c2)nc(N)n1 [GSK2219329] | 0% | 0% | 0% | 9% | 7% | 0% | 0% | 0% | 0% | 0% | 1% | 0% | 0% | 0% | 0% | 0% | 13% | 8% | 0% | 21% |
| Cc1cccc(-c2cc(-c3c[nH]nc3-c3ccccn3)ccn2)c1 [GW679395] | 13% | 0% | 0% | 0% | 0% | 17% | 0% | 0% | 0% | 0% | 0% | 0% | 0% | 0% | 0% | 36% | 27% | 0% | 0% | 12% |
| COc1cc2ncn(-c3cc(OCCCc4ccccc4)c(C(N)=O)s3)c2cc1OC [GSK205189] | 16% | 0% | 0% | 14% | 39% | 7% | 0% | 0% | 0% | 0% | 0% | 0% | 0% | 0% | 0% | 0% | 96.8% | 0% | 0% | 0% |
| COc1cc2nccc(Nc3cccc(Oc4ccccc4)c3)c2cc1OC.Cl [GW284543] | 0% | 0% | 0% | 0% | 0% | 15% | 0% | 0% | 8% | 31% | 1% | 7% | 87% | 88% | 0% | 0% | 99.9% | 0% | 8% | 0% |
| CCC(=O)c1c(-c2ccccc2)c2cc(Cl)ccc2c(=O)n1Cc1ccc(C(=O)O)cc1 | 0% | 12% | 0% | 0% | 0% | 0% | 17% | 0% | 3% | 0% | 0% | 11% | 0% | 3% | 0% | 0% | 0% | 0% | 0% | 0% |
| Cc1nnc(-c2ccc(C)c(-c3ccc(C(=O)O)cc3)c2)o1 [GW608005] | 8% | 0% | 0% | 10% | 0% | 1% | 0% | 4% | 0% | 0% | 21% | 0% | 0% | 0% | 0% | 14% | 0% | 0% | 0% | 25% |
| O=C(Nc1ccc2c(c1)OCO2)NC1CCN(c2ccnc(NCc3ccc(F)cc3)n2)CC1 [GSK1379859] | 0% | 0% | 0% | 3% | 0% | 13% | 0% | 8% | 0% | 0% | 20% | 0% | 0% | 0% | 6% | 0% | 8% | 0% | 100% | 26% |
| CCc1nc(-c2cccc(C)c2)c(-c2ccncc2)s1 | 0% | 0% | 0% | 17% | 0% | 0% | 0% | 0% | 11% | 0% | 0% | 0% | 2% | 48% | 23% | 0% | 34% | 0% | 0% | 0% |
| C[C@@H]1CC[C@H](C(=O)NC2CCCCC2)CN1c1cc(-c2ccc3c(N)n[nH]c3c2)nc(N)n1 [GSK2291363] | 28% | 0% | 0% | 7% | 0% | 0% | 0% | 3% | 3% | 0% | 11% | 0% | 0% | 0% | 18% | 27% | 35% | 9% | 26% | 33% |
| O=C(NCCNc1ccnc(Nc2ccc(F)cc2)n1)Nc1ccc2c(c1)OCO2 [GSK1379882] | 24% | 0% | 0% | 0% | 0% | 0% | 0% | 0% | 0% | 0% | 0% | 4% | 9% | 19% | 4% | 10% | 9% | 8% | 8% | 0% |
| Nc1ncnc2c1ncn2-c1ccc(Cl)cc1 [AH2635] | 0% | 0% | 0% | 12% | 0% | 10% | 0% | 0% | 0% | 3% | 13% | 0% | 0% | 0% | 0% | 12% | 48% | 0% | 0% | 10% |

| Compound | %Inh [1] | %Inh [2] | %Inh [3] | %Inh [4] | %Inh [5] | %Inh [6] | %Inh [7] | %Inh [8] | %Inh [9] | %Inh [10] | %Inh [11] | %Inh [12] | %Inh [13] | %Inh [14] | %Inh [15] | %Inh [16] | %Inh [17] | %Inh [18] | %Inh [19] | %Inh [20] |
| --- | --- | --- | --- | --- | --- | --- | --- | --- | --- | --- | --- | --- | --- | --- | --- | --- | --- | --- | --- | --- |
| CCCNC(=O)Nc1ccc(Oc2ncnc3ccn(C)c23)cc1 | 6% | 7% | 0% | 0% | 0% | 7% | 0% | 6% | 6% | 0% | 9% | 0% | 0% | 0% | 0% | 10% | 61% | 14% | 7% | 13% |
| Cc1ccc(Oc2ccc(Nc3ncnc4cc[nH]c34)cc2C)cn1 | 6% | 0% | 0% | 0% | 0% | 0% | 30% | 20% | 4% | 3% | 19% | 49% | 37% | 25% | 0% | 0% | 99.7% | 9% | 0% | 0% |
| Nc1nc(N)c2nc(-c3ccccc3)[nH]c2n1 [SKF-12778] | 26% | 26% | 0% | 26% | 21% | 13% | 5% | 1% | 0% | 0% | 11% | 0% | 0% | 13% | 0% | 1% | 18% | 0% | 9% | 47% |
| Cc1c(Cn2c(C)nn3c(=O)cc(N4CCO[C@H](C)C4)nc23)cccc1C(F)(F)F [GSK2373690] | 43% | 0% | 0% | 3% | 0% | 23% | 0% | 0% | 0% | 0% | 0% | 0% | 0% | 0% | 0% | 12% | 1% | 0% | 0% | 14% |
| O=C(Nc1n[nH]c2nc(-c3ccccc3)c(Br)cc12)C1CC1 [SB-708998] | 0% | 1% | 0% | 17% | 13% | 0% | 0% | 0% | 0% | 0% | 0% | 0% | 0% | 0% | 0% | 21% | 42% | 0% | 6% | 27% |
| Cc1nc(N(C)[C@H]2CN(C(=O)CC#N)CC[C@H]2C)c2cc[nH]c2n1 | 12% | 1% | 0% | 0% | 0% | 0% | 10% | 9% | 0% | 0% | 12% | 0% | 2% | 4% | 10% | 0% | 0% | 0% | 0% | 24% |
| FC(F)(F)c1ccc(-c2ncn(CCCN3CCOCC3)c2-c2ccncc2)cc1 [SB-217780] | 7% | 0% | 0% | 0% | 0% | 12% | 22% | 9% | 0% | 3% | 20% | 23% | 0% | 0% | 27% | 3% | 33% | 0% | 2% | 0% |
| COc1cc(Nc2ccnc3ccc(C(F)(F)F)cc23)cc(OC)c1OC [GW577382] | 7% | 1% | 0% | 15% | 4% | 0% | 0% | 8% | 0% | 0% | 11% | 4% | 14% | 0% | 0% | 32% | 50% | 0% | 13% | 27% |
| Nc1n[nH]c2nnc(-c3ccccc3)c(-c3ccccc3)c12 [GW554060] | 0% | 0% | 0% | 0% | 0% | 22% | 0% | 0% | 0% | 0% | 0% | 9% | 0% | 0% | 5% | 14% | 30% | 0% | 18% | 0% |
| CC(C)(C)c1ccc(C(=O)Nc2cn3cc(-c4ccccc4)ccc3n2)cc1 | 7% | 0% | 33% | 5% | 0% | 12% | 0% | 0% | 19% | 0% | 0% | 0% | 0% | 45% | 25% | 0% | 75% | 0% | 0% | 0% |
| CN1C(=O)C(Nc2ccccc2)=C(c2ccccc2)C1=O [SB-300079] | 0% | 0% | 0% | 0% | 0% | 0% | 0% | 10% | 0% | 23% | 12% | 100% | 19% | 34% | 25% | 18% | 41% | 0% | 0% | 0% |
| COC(=O)c1c(-c2ccccc2)c2cc(Br)ccc2c(=O)n1Cc1ccc(S(C)(=O)=O)cc1 | 9% | 0% | 0% | 19% | 0% | 4% | 2% | 1% | 0% | 11% | 1% | 21% | 13% | 7% | 2% | 17% | 29% | 17% | 12% | 4% |
| CCCC(=O)Nc1n[nH]c2ncc(-c3cccc4ccccc34)cc12 [SB-642057] | 34% | 0% | 12% | 8% | 7% | 8% | 0% | 2% | 0% | 0% | 0% | 0% | 4% | 8% | 0% | 0% | 12% | 0% | 33% | 0% |
| CCC(=O)c1c(-c2ccccc2)c2cc(Cl)ccc2c(=O)n1Cc1cc(S(C)(=O)=O)n(CC(N)=O)n1 | 0% | 0% | 0% | 0% | 0% | 0% | 0% | 0% | 0% | 6% | 5% | 0% | 1% | 40% | 0% | 0% | 15% | 0% | 0% | 0% |
| COc1cc(Nc2nccc(N3CCC(NC(=O)C(C)c4ccc(Cl)cc4)C3)n2)cc(OC)c1OC (centres unmarked) [GSK1379757] | 0% | 0% | 0% | 8% | 5% | 14% | 0% | 0% | 0% | 0% | 11% | 0% | 0% | 0% | 0% | 5% | 59% | 0% | 6% | 0% |
